± gives the uncertainty stated by the source. In all, about 9,900 compounds were measured (“viability index relative to DMSO control”: median about 1, lowest 2% from about 0.85 on). This excerpt belongs to a sample that is enriched for the lowest values.
Test system: Plasmodium falciparum NF54 stage V gametocytes
Experiment: viability index relative to DMSO control (fraction); higher = less gametocyte killing
Conditions: 2.5 µM, incubation time: 72 h
Procedure, shortened: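 In 1,536-well plates, 10 µl of serum-free medium holding P. falciparum NF54 stage V gametocytes (0.75% gametocytemia, 1.25% hematocrit) received compound at 2.5 µM for 72 hr at 37°C in low oxygen. After one to two hours with 3 µl of 2.5 µM MitoTracker Red CMXRos containing 0.13% saponin, red particles of 20–70 µm2 were counted in a single field per well. Viability index is reported as the particle count over the plate mean of wells treated with solvent only.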

[1] = library set: Broad Institute DOS
[2] = library set: Broad Institute Blood Stage

| SMILES | viability index [1] | viability index [2] |
| --- | --- | --- |
| C/C=C/c1ccc([C@H]2[C@@H](CO)N(C(=O)C3CC3)[C@H]2CNC(=O)NC(C)C)cc1 | 0.989 ± 0.018 |  |
| O=C(NCc1ccccc1)[C@H]1[C@H](CO)[C@H]2Cn3c(cccc3=O)[C@@H]1N2C(=O)Cc1ccccn1 | 1.01 ± 0.015 |  |
| COc1ccc(S(=O)(=O)Nc2ccc3c(c2)CC(=O)N([C@H](C)CO)C[C@@H](C)[C@@H](CN(C)C(=O)Nc2c(C)noc2C)O3)cc1 | 1.101 ± 0.0069 |  |
| C[C@H]1CCCCO[C@H](CN(C)S(=O)(=O)c2ccc(F)cc2)[C@@H](C)CN([C@@H](C)CO)C(=O)c2cc(N(C)C)ccc2O1 | 1.09 ± 0.17 |  |
| COc1cccc(S(=O)(=O)N(C)C[C@H]2OCc3ccccc3-c3c(n(C)c4ccccc34)C(=O)N([C@@H](C)CO)C[C@H]2C)c1 | 0.833 ± 0.059 |  |
| Cc1cccc(-c2ccc([C@@H]3[C@@H](CO)N4CCCCN(S(=O)(=O)c5ccccc5F)C[C@H]34)cc2)c1 | 0.537 ± 0.053 |  |
| COc1ccc2c3c([nH]c2c1)[C@@H](CO)N(C[C@]31CCN(CC2CCCCC2)CC1)C(=O)CN(C)C |  | 0.807 ± 0.026 |
| O=C(CN1CCOCC1)N1CC(=O)N2[C@H](C1)[C@H](c1ccc(C3=CCCCC3)cc1)[C@@H]2CO | 1.02 ± 0.035 |  |
| CNC[C@H]1Oc2ccc(NS(=O)(=O)c3ccc(OC)cc3)cc2C(=O)N([C@H](C)CO)C[C@H]1C | 1.01 ± 0.079 |  |
| O=C(C[C@H]1CC[C@@H]2[C@H](COC[C@H](O)CN2Cc2ccc(C(F)(F)F)cc2)O1)N1CCc2ccccc2C1 | 0.846 ± 0.011 |  |
| CO[C@@H](CN(C)Cc1nccs1)[C@@H](C)CN([C@@H](C)CO)S(=O)(=O)c1ccc(F)cc1 | 1.04 ± 0.0028 |  |
| C[C@H](CO)N1C[C@H](C)[C@H](CN(C)C(=O)c2ccccc2)Oc2ncc(C#Cc3ccccc3)cc2C1=O | 0.829 ± 0.086 |  |
| C[C@@H]1CN([C@@H](C)CO)C(=O)c2cc(NC(=O)C3CCCCC3)ccc2O[C@@H](C)CCCCO[C@H]1CN(C)C(=O)CCC(F)(F)F | 1.07 ± 0.071 |  |
| CCCN(C)C[C@@H]1Oc2ncc(-c3cccc(OC)c3)cc2C(=O)N([C@H](C)CO)C[C@@H]1C | 0.691 ± 0.3 |  |
| CC(C)CC#Cc1ccc([C@@H]2[C@@H](CO)N3CCCCN(C(=O)Nc4ccccc4)C[C@H]23)cc1 | 0.844 ± 0.032 |  |
| O=C(c1ccccc1)N1CC(=O)N2[C@H](CO)[C@@H](c3ccc(-c4ccccc4)cc3)[C@H]2C1 | 1.018 ± 0.0095 |  |
| Cc1cccc(S(=O)(=O)N2CC[C@@H]3[C@H](CO)Nc4ccc(-c5ccccc5F)cc4[C@@H]32)c1 | 1.06 ± 0.03 |  |
| C[C@@H]1CN([C@H](C)CO)C(=O)c2ccccc2-c2ccccc2CO[C@@H]1CN(C)Cc1cccc2c1OCCCO2 | 0.941 ± 0.019 |  |
| CC(C)(C)[S@](=O)N1Cc2cc(C(=O)NCc3ccccc3F)nc(-c3cccc(-c4cncnc4)c3)c2[C@@H]1CCO | 0.89 ± 0.056 |  |
| Cc1noc(C)c1NC(=O)N(C)C[C@@H]1OCc2ccccc2-c2c(n(C)c3ccccc23)C(=O)N([C@@H](C)CO)C[C@H]1C | 1.02 ± 0.1 |  |
| COc1cccc(C#Cc2ccc([C@H]3[C@@H](C#N)N(C(=O)c4ccccn4)[C@@H]3CO)cc2)c1 | 1.098 ± 0.009 |  |
| CNC[C@H]1Oc2c(NS(=O)(=O)c3ccc(Cl)cc3)cccc2C(=O)N([C@@H](C)CO)C[C@H]1C | 1.01 ± 0.034 |  |
| O=C(Nc1ccc(F)cc1)N1CC(=O)N2[C@H](CO)[C@H](c3ccc(C#Cc4cccnc4)cc3)[C@@H]2C1 | 1.028 ± 0.0039 |  |
| CN(C)CC(=O)N1[C@H](C#N)[C@H](c2ccccc2-c2ccccc2F)[C@@H]1CO | 1.1 ± 0.066 |  |
| CN(C)CC(=O)N1C[C@@H]2N[C@H](C1)[C@H]2c1ccc(-c2ccccc2F)cc1 | 0.832 ± 0.011 |  |

| SMILES | viability index [1] | viability index [2] |
| --- | --- | --- |
| Cc1ccc(S(=O)(=O)N[C@H]2CC[C@@H](CC(=O)NCc3ccncn3)O[C@@H]2CO)cc1 | 1.01 ± 0.11 |  |
| O=C(Cc1cccnc1)N1CC(=O)N2[C@H](C1)[C@@H](c1ccc(C#CC3CCCCC3)cc1)[C@@H]2CO | 0.985 ± 0.11 |  |
| COCC(=O)Nc1ccc2c(c1)C(=O)N(C)[C@@H]1CC[C@H](CC(=O)N3CCc4ccccc4C3)O[C@@H]1CO2 | 1.0023 ± 0.00098 |  |
| O=C(C[C@@H]1C[C@H]2c3cc(NS(=O)(=O)c4ccccc4)ccc3O[C@H]2[C@@H](CO)O1)N1CCOCC1 | 1.05 ± 0.026 |  |
| COc1cccc(-c2ccc([C@H]3[C@H]4CNC[C@@H]3N4CC3CCCCC3)cc2)c1 | 0.963 ± 0.029 |  |
| COc1cccc(S(=O)(=O)N(C)C[C@H]2OCc3ccccc3-c3c(n(C)c4ccccc34)C(=O)N([C@@H](C)CO)C[C@@H]2C)c1 | 0.956 ± 0.013 |  |
| C/C=C/c1ccc([C@H]2[C@@H](CO)N(C(=O)NC3CCCCC3)[C@H]2C#N)cc1 | 1.11 ± 0.16 |  |
| C[C@@H]1CCCCO[C@@H](CN(C)S(=O)(=O)c2ccc(F)cc2)[C@@H](C)CN([C@@H](C)CO)C(=O)c2cc(N(C)C)ccc2O1 | 0 |  |
| N#C[C@H]1[C@H](c2ccc(-c3cncnc3)cc2)[C@@H](CO)N1C(=O)Cc1ccccc1 | 1.06 ± 0.1 |  |
| O=C(Nc1ccc(F)cc1)N1CC(=O)N2[C@@H](CO)[C@H](c3ccc(C#Cc4cccnc4)cc3)[C@@H]2C1 | 1.11 ± 0.058 |  |
| COc1ccc(NC(=O)N2CCCCN3[C@H](C2)[C@@H](c2ccc(-c4ccccc4F)cc2)[C@@H]3CO)cc1 | 0.981 ± 0.042 |  |
| CCc1cnc(N2[C@H](C#N)[C@H](c3ccc(C#Cc4ccccc4F)cc3)[C@H]2CO)s1 | 0.8872 ± 0.0045 |  |
| O=C(C[C@@H]1CC[C@H]2NC[C@H](O)COC[C@@H]2O1)Nc1nccs1 | 1.04 ± 0.068 |  |
| CC(C)(C)[S@](=O)N1Cc2cc(C(=O)NCc3ccccn3)nc(-c3cccc(-c4ccccc4F)c3)c2[C@@H]1CCO | 0.955 ± 0.08 |  |
| COc1cccc(CN2C[C@@]3(C2)CN([C@@H](CO)c2[nH]c4cc(OC)ccc4c32)C(=O)C2CC2)c1 | 0.956 ± 0.11 |  |
| Cc1cccc(-c2ccc([C@H]3[C@@H]4CN(Cc5cccc(F)c5)C[C@H]3N4)cc2)c1 | 1.053 ± 0.0043 |  |
| Cc1noc(C)c1NC(=O)Nc1ccc2c(c1)C(=O)N([C@@H](C)CO)C[C@@H](C)[C@@H](CN(C)Cc1ccc3c(c1)OCO3)OCCCC[C@@H](C)O2 | 1.15 ± 0.058 |  |
| CC(C)NC(=O)N1[C@H](C#N)[C@H](c2ccc(C#CC3CCCCC3)cc2)[C@@H]1CO |  | 0.822 ± 0.041 |
| C[C@@H]1CN([C@H](C)CO)C(=O)c2cccc(NS(C)(=O)=O)c2O[C@@H]1CN(C)Cc1ccc(-c2ccccc2)cc1 | 1.02 ± 0.028 |  |
| O=C(Cc1cccnc1)N1CC(=O)N2[C@@H](CO)[C@H](c3ccc(/C=C/c4ccccc4)cc3)[C@@H]2C1 | 1.015 ± 0.0057 |  |
| O=C(Nc1ccc(F)cc1)N1CC(=O)N2[C@H](CO)[C@H](c3ccc(C#Cc4cccnc4)cc3)[C@H]2C1 | 1.1 ± 0.086 |  |
| COc1ccccc1CN1CC[C@@H]2[C@H](CO)Nc3ccc(-c4cccc(C(=O)N(C)C)c4)cc3[C@@H]21 | 0.841 ± 0.072 |  |
| COc1ccc(NC(=O)N2CC[C@@]3(CC2)CN([C@H](CO)c2c3c3ccc(OC)cc3n2C)C(=O)C2CCC2)cc1 | 0.785 ± 0.057 |  |
| C[C@H](CO)N1C[C@H](C)[C@H](CN(C)Cc2ccc(-c3ccccc3)cc2)Oc2c(NS(C)(=O)=O)cccc2C1=O | 0.827 ± 0.011 |  |

From the supplement of paper PMC4723716
